Laboratory results: PubChem BioAssay (EPA / NIEHS)
“And” between values parts separate entries of the source, which are not always exact repeats. Equal entries are not always repeated. Records with an inconclusive call do not appear. A structure can be active in one record and inactive in another. The source made the active and inactive calls. The calls were made as follows, unless noted: active = hit-call score of the fitted dose curve at least 0.9, where 1 is the maximum; inactive = score below 0.9.

Columns and labels:
[1] = read-out: Monokine induced gamma interferon (MIG), CXCL9 (gene 4283); test: BSK_SAg_MIG: BioMAP Diversity Plus: SAg Assay for Monokine induced gamma interferon (MIG) Biomarker Activity (AID 2283092); conditions: primary human HUVEC with PBMC; actives raise or lower the signal
In short: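 Values reflect bidirectional fitting of ELISA-measured MIG against DMSO vehicle, taken 24 h after dosing of a co-culture of human umbilical vein endothelial cells and peripheral blood mononuclear cells.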

[2] = BSK_SAg_PBMCCytotoxicity: PBMC Cytotoxicity Assessment in the BioMAP Diversity Plus: SAg Assay (AID 2283093); conditions: primary human HUVEC with PBMC;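 also: PBMC viability measured as Alamar Blue reduction fluorescence at 546/580 nm; fitted both ways against DMSO so a hit may be loss or gain of signal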;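 as to AC50: PBMC superantigen activated with SEB plus TSST-1 one hour after compound addition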
In short: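 HUVEC/PBMC co-culture; PBMC exposed to chemical 1 h before SEB and TSST-1 activation (20 ng/mL each), incubated 90 h, then Alamar Blue 6 h, fluorescence 546/580 nm. Bidirectional fit versus DMSO baseline.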

[3] = read-out: Interleukin-8 (IL8), CXCL8 (gene 3576); test: BSK_SAg_IL8: BioMAP Diversity Plus: SAg Assay for Interleukin-8 (IL8) Biomarker Activity (AID 2283094); conditions: primary human HUVEC with PBMC; actives raise or lower the signal
In short: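 Human umbilical vein endothelial cells co-cultured with peripheral blood mononuclear cells; IL-8 measured by ELISA 24 h after chemical dosing. Bidirectional concentration-response fitting used DMSO as negative control and activity baseline.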

[4] = BSK_SAg_Proliferation: Cell Proliferation Assessment in the BioMAP Diversity Plus: SAg Assay (AID 2283095); conditions: primary human HUVEC with PBMC;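 also: relative cell number as total protein by SRB absorbance in sub-confluent culture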
In short: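 Human umbilical vein endothelial cells co-cultured with peripheral blood mononuclear cells; total protein measured by sulforhodamine B staining (0.1% SRB after 10% TCA fixation), absorbance at 560 nm, at 96 h. Bidirectional fit against DMSO baseline.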

[5] = BSK_SAg_SRB: Viability Assessment in the BioMAP Diversity Plus: SAg Assay (AID 2283096); conditions: primary human HUVEC with PBMC;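 also: cells read one day after compound addition; hits may be either gain or loss of signal compared with DMSO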
In short: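 Human umbilical vein endothelial cells co-cultured with PBMC, read 24 h after compound dosing. Total protein measured by sulforhodamine B staining (0.1% SRB after 10% TCA fixation, absorbance 560 nm); bidirectional fit versus DMSO baseline.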

[6] = target: Cytochrome P450 2C19 (Homo sapiens) (UniProt P33261); test: NVS_ADME_hCYP2C19: NovaScreen (NVS) CYP450-related Enzyme Activity (ADME) Assay for human CYP2C19 (AID 2283113; active = hit-call score of the fitted dose curve at least 0.9, where 1 is the maximum;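 also: potency for inhibition seen as loss of fluorescent signal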)
In short: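 Biochemical CYP2C19 inhibition screen: insect-cell recombinant protein plus fluorescent substrate, 1 h, fluorescence intensity. Acetonitrile defined baseline activity. Single 10 uM concentration in duplicate, with concentration-response follow-up for actives.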

[7] = target: human Acid Phosphatase 1 (ACP1), ACP1 (gene 52) (UniProt P24666); test: NVS_ENZ_hACP1: NovaScreen (NVS) Enzymatic Assay for human Acid Phosphatase 1 (ACP1) (AID 2283136; active = hit-call score of the fitted dose curve at least 0.9, where 1 is the maximum)
In short: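 Recombinant enzyme expressed in Sf9 cells, tested cell-free; activity read by fluorescence with electrophoretic mobility shift separation of substrate and product, 1.5 h after dosing. Primary screen in duplicate at 25 uM, actives then run in concentration series; loss of signal versus DMSO.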

[8] = target: Cytochrome P450 3A4 (Homo sapiens) (UniProt P08684); test: NVS_ADME_hCYP3A4: NovaScreen (NVS) CYP450-related Enzyme Activity (ADME) Assay for human CYP3A4 (AID 2283110; active = hit-call score of the fitted dose curve at least 0.9, where 1 is the maximum)
In short: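 Cell-free recombinant enzyme expressed in insect cells; fluorescent substrate turnover read after 0.33 h, acetonitrile as negative control. Primary screen in duplicate at 10 uM, actives then tested in concentration series.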

[9] = target: human Beta-secretase (BACE), BACE1 (gene 23621) (UniProt P56817); test: NVS_ENZ_hBACE: NovaScreen (NVS) Enzymatic Assay for human Beta-secretase (BACE) (AID 2283140; active = hit-call score of the fitted dose curve at least 0.9, where 1 is the maximum;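 also: hits are inhibitors that reduce fluorescent substrate signal versus DMSO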)
In short: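 Cell-free fluorescence-intensity assay of recombinant BACE1 expressed in SF9 cells, read 1 hour after dosing. Loss of signal indicates reduced protease activity, fitted relative to DMSO negative control. Primary screen at 25 uM in duplicate; actives followed in concentration series.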

[10] = target: human CYP19A1, CYP19A1 (gene 1588) (UniProt P11511); test: NVS_ADME_hCYP19A1: NovaScreen (NVS) CYP450-related Enzyme Activity (ADME) Assay for human CYP19A1 (AID 2283098; active = hit-call score of the fitted dose curve at least 0.9, where 1 is the maximum)
In short: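 Recombinant enzyme in a cell-free format, read 0.5 h after dosing by fluorescence from a fluorogenic substrate. Loss of signal was fitted against acetonitrile as baseline. Primary screen in duplicate at 10 uM, actives then tested in concentration series.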

[11] = target: human CYP1A1, CYP1A1 (gene 1543) (UniProt P04798); test: NVS_ADME_hCYP1A1: NovaScreen (NVS) CYP450-related Enzyme Activity (ADME) Assay for human CYP1A1 (AID 2283100; active = hit-call score of the fitted dose curve at least 0.9, where 1 is the maximum)
In short: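 Inhibition of recombinant CYP1A1 turnover was assessed fluorometrically in a biochemical format 1 h after compound exposure. Testing began at 10 uM in duplicate and progressed to concentration series reaching 20 uM, with on-plate positive and negative controls.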

[12] = target: human CYP1A2, CYP1A2 (gene 1544) (UniProt P05177); test: NVS_ADME_hCYP1A2: NovaScreen (NVS) CYP450-related Enzyme Activity (ADME) Assay for human CYP1A2 (AID 2283102; active = hit-call score of the fitted dose curve at least 0.9, where 1 is the maximum;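 also: potency for inhibition since loss of fluorescence marks reduced CYP1A2 activity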)
In short: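 Inhibition scored as decrease in fluorescent product versus acetonitrile negative control. Enzyme: insect-cell recombinant human CYP1A2, substrate-specific, cell-free. Reading at 0.5 h; 10 uM duplicate initial screen with positive and negative controls on every plate.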

[13] = target: human Caspase 5 (CASP5), CASP5 (gene 838) (UniProt P51878); test: NVS_ENZ_hCASP5: NovaScreen (NVS) Enzymatic Assay for human Caspase 5 (CASP5) (AID 2283137; active = hit-call score of the fitted dose curve at least 0.9, where 1 is the maximum)
In short: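 Recombinant E. coli-expressed human caspase 5 in a cell-free enzyme assay; fluorescence intensity read 2 hours after chemical dosing. Single-concentration duplicate screen at 25 uM, then concentration-response up to 50 uM for hits; DMSO negative control.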

CDK2 (gene 1017) = CDK2 (gene 1017) (UniProt P24941); test: NVS_ENZ_hCDK2: NovaScreen (NVS) Enzymatic Assay for human Cyclin-Cependent Kinase 2 (CDK2) (AID 2283144; active = hit-call score of the fitted dose curve at least 0.9, where 1 is the maximum)
In short: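 Cell-free recombinant human CDK2 with fluorescent substrate, product separated by electrophoretic mobility shift; 1 hr read. Primary screen at 25 uM in duplicate, actives retested in concentration-response up to 50 uM; loss of signal versus DMSO.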

[14] = target: human CYP2D6, CYP2D6 (gene 1565) (UniProt P10635); test: NVS_ADME_hCYP2D6: NovaScreen (NVS) CYP450-related Enzyme Activity (ADME) Assay for human CYP2D6 (AID 2283107; active = hit-call score of the fitted dose curve at least 0.9, where 1 is the maximum)
In short: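 Biochemical fluorescence assay, insect-cell-derived enzyme. Read at 1 h; inhibition taken from loss of signal against acetonitrile. Screened at 10 uM in duplicate, with concentration series for actives.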

[15] = target: human AKT serine/threonine Kinase 1 (AKT1), AKT1 (gene 207) (UniProt P31749); test: NVS_ENZ_hAKT1: NovaScreen (NVS) Enzymatic Assay for human AKT serine/threonine Kinase 1 (AKT1) (AID 2283138; active = hit-call score of the fitted dose curve at least 0.9, where 1 is the maximum)
In short: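 Cell-free recombinant enzyme with substrate; activity read by fluorescence intensity after electrophoretic mobility shift separating substrate from product, 1 h after dosing. Single-concentration duplicates at 25 uM, then singleton concentration-response up to 50 uM; loss of signal versus DMSO.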

[16] = target: human CYP2B6, CYP2B6 (gene 1555) (UniProt P20813); test: NVS_ADME_hCYP2B6: NovaScreen (NVS) CYP450-related Enzyme Activity (ADME) Assay for human CYP2B6 (AID 2283101; active = hit-call score of the fitted dose curve at least 0.9, where 1 is the maximum)
In short: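 Compounds were first screened in duplicate at 10 uM against recombinant enzyme, with the fluorescent product measured after 1 hour. Active compounds were retested over a concentration series. Loss of fluorescence versus acetonitrile control was scored as reduced enzyme activity.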

[17] = target: rat CYP2A2, Cyp2a2 (gene 24895) (UniProt P15149); test: NVS_ADME_rCYP2A2: NovaScreen (NVS) CYP450-related Enzyme Activity (ADME) Assay for rat CYP2A2 (AID 2283116; active = hit-call score of the fitted dose curve at least 0.9, where 1 is the maximum)
In short: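 Cell-free recombinant rat CYP2A2 activity with fluorogenic substrate, fluorescence read 0.2 h after dosing. Chemicals screened at 10 uM in duplicate, hits then run in concentration-response up to 20 uM; signal loss versus acetonitrile baseline.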

[18] = target: human AKT serine/threonine Kinase 2 (AKT2), AKT2 (gene 208) (UniProt P31751); test: NVS_ENZ_hAKT2: NovaScreen (NVS) Enzymatic Assay for human AKT serine/threonine Kinase 2 (AKT2) (AID 2283141; active = hit-call score of the fitted dose curve at least 0.9, where 1 is the maximum)
In short: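 Cell-free fluorescence/electrophoretic mobility shift readout of recombinant human AKT2 activity, 1 h after chemical dosing. Duplicate primary screen at 25 uM, then singleton concentration-response up to 50 uM; loss of signal versus DMSO baseline.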

Measured: AC50

Chain of human Beta-secretase (BACE), BACE1 (gene 23621) (P56817 whole entry, looked up): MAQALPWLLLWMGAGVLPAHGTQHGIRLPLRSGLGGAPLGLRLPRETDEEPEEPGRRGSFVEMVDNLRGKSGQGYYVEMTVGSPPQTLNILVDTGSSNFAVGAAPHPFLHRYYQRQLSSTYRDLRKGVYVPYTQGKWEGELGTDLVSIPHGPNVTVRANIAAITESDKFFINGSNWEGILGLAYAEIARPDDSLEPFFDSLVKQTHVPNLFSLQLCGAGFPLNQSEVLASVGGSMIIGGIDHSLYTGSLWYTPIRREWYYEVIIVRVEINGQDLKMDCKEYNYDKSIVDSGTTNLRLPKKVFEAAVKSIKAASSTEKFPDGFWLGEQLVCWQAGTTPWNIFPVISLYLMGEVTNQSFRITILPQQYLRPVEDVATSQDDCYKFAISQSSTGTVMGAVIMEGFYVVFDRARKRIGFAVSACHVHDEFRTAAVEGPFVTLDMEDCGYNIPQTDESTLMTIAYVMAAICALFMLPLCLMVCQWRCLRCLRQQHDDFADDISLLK
Chain of human AKT serine/threonine Kinase 1 (AKT1), AKT1 (gene 207) (P31749 whole entry, looked up): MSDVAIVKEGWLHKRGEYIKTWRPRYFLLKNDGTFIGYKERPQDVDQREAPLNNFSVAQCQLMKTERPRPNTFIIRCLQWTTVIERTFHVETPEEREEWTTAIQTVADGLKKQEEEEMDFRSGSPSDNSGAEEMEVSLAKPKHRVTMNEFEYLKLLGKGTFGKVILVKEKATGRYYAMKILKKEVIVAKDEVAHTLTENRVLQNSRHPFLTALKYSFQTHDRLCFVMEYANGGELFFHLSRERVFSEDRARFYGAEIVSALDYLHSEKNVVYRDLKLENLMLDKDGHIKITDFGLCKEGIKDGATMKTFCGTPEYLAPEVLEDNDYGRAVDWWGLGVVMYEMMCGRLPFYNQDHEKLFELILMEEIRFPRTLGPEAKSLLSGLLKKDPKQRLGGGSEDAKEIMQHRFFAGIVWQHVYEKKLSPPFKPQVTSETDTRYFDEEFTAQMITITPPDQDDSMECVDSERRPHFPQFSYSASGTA
Chain of human Caspase 5 (CASP5), CASP5 (gene 838) (P51878 whole entry, looked up): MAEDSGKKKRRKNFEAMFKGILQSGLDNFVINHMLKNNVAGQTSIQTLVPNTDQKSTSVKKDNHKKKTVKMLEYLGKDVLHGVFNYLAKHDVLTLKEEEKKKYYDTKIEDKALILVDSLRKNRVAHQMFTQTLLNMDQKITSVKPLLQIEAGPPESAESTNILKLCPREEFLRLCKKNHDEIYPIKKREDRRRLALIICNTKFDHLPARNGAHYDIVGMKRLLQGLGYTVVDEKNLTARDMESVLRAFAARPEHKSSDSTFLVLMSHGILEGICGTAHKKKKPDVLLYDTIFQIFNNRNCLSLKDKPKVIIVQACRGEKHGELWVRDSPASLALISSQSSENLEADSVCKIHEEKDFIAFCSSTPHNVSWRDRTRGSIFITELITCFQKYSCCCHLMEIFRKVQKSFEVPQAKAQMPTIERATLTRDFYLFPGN
Chain of human CYP2D6, CYP2D6 (gene 1565) (P10635 whole entry, looked up): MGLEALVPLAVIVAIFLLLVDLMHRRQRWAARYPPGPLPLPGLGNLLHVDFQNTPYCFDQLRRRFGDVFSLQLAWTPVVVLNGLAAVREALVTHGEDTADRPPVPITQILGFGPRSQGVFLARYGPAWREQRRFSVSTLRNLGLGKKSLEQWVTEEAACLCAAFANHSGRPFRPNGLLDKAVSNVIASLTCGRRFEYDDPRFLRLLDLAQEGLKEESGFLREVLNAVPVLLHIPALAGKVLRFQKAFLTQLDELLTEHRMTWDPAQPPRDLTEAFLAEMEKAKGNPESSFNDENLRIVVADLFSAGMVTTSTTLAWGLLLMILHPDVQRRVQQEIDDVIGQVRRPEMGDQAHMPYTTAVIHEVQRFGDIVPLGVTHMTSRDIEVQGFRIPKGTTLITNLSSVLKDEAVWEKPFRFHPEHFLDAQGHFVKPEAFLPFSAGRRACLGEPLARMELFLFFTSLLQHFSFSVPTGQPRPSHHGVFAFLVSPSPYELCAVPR
Chain of human Acid Phosphatase 1 (ACP1), ACP1 (gene 52) (P24666 whole entry, looked up): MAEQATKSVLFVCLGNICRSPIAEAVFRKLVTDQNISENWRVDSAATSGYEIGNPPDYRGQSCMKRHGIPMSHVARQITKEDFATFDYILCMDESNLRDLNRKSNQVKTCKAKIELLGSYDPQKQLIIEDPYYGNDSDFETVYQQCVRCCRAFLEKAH
Chain of Cytochrome P450 3A4 (Homo sapiens) (P08684 whole entry, looked up): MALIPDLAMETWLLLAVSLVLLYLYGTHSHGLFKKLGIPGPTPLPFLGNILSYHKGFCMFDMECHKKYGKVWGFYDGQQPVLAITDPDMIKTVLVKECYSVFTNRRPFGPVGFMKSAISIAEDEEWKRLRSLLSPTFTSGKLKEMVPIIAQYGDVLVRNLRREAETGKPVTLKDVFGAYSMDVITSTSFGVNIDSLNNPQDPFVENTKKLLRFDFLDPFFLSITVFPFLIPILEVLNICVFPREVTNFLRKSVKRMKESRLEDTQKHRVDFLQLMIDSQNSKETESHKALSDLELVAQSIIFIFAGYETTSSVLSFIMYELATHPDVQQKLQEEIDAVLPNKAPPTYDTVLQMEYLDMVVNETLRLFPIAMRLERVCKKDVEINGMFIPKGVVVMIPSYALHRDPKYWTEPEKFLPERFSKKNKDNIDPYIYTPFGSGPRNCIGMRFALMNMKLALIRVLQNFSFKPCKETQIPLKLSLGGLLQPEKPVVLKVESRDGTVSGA
Chain of rat CYP2A2, Cyp2a2 (gene 24895) (P15149 whole entry, looked up): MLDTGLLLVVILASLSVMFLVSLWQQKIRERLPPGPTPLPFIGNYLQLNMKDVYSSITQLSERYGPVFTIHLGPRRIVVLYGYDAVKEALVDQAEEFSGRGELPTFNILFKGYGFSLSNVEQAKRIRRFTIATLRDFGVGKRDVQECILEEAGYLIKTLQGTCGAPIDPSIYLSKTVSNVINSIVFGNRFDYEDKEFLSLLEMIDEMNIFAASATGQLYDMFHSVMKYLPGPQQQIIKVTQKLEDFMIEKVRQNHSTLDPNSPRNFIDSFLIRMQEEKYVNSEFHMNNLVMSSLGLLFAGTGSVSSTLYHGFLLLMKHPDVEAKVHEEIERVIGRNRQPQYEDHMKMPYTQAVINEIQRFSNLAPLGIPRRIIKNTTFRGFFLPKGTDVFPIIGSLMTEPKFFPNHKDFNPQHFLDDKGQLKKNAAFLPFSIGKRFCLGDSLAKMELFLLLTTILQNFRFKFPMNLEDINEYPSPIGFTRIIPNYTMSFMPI
Chain of human CYP19A1, CYP19A1 (gene 1588) (P11511 whole entry, looked up): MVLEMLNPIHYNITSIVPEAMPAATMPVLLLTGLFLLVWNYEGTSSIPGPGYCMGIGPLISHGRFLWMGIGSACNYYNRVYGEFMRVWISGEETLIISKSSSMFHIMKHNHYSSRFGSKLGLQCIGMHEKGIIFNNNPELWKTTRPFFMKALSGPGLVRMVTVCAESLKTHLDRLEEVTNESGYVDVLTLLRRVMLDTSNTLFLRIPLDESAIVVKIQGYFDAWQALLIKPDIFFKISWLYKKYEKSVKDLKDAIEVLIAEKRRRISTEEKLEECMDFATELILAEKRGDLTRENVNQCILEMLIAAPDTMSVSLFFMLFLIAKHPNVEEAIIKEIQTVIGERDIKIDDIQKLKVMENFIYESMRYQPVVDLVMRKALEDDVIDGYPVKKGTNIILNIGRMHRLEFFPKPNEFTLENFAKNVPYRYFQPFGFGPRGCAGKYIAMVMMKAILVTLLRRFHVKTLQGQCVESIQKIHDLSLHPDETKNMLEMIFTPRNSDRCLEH
Chain of human CYP1A2, CYP1A2 (gene 1544) (P05177 whole entry, looked up): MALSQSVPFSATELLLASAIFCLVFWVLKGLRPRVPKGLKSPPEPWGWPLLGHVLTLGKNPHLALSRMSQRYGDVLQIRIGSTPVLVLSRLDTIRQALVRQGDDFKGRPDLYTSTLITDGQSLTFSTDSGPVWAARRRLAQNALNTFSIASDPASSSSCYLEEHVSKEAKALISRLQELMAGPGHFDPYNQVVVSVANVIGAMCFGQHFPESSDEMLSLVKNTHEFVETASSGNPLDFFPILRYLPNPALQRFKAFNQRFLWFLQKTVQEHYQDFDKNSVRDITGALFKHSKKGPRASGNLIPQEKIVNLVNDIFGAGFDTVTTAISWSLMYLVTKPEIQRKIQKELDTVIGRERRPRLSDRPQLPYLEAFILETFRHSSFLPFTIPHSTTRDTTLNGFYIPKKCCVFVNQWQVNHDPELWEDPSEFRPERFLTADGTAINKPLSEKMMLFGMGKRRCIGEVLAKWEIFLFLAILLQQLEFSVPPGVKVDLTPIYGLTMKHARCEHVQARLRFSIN
Chain of human AKT serine/threonine Kinase 2 (AKT2), AKT2 (gene 208) (P31751 whole entry, looked up): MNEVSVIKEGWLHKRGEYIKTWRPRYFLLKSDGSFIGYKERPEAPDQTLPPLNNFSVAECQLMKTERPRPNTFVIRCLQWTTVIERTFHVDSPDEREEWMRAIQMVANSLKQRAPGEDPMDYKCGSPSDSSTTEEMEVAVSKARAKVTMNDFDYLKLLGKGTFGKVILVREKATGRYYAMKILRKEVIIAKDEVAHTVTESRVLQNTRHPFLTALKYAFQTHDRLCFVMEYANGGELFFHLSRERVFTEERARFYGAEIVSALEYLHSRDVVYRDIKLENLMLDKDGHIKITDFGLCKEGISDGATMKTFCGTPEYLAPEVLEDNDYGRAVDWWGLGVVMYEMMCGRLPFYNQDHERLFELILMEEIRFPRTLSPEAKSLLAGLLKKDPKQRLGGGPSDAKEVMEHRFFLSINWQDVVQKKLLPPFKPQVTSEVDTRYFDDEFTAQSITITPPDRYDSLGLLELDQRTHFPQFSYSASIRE

CCOC(=O)CN[C@@H](C(=O)N1CC[C@H]1C(=O)NCc1ccc(/C(N)=N/O)cc1)C1CCCCC1
inactive: [1] | [2] | [3] | [4] | [5]

CCCCCc1ccc(O)cc1
active: [1] 36.7 µM | [2] 13.5 µM | [3] 30.6 µM | [4] 15.3 µM | [5] 25.9 µM

O=C1c2ccc(O)c(O)c2C(=O)c2c(O)ccc(O)c21
inactive: [1] | [2] | [3] | [4] | [5]

CCCCCCCCCCCCCCC
inactive: [1] | [2] | [3] | [4] | [5]
active: [6] 10 µM

CCCCC(CC)C(=O)O (centres undefined)
inactive: [1] | [2] | [3] | [4] | [5] | [7]

CC(C)C=O
active: [8] 5 µM

CNNCc1ccc(C(=O)NC(C)C)cc1
inactive: [9]

CN(C)c1ccc(C(=C2C=CC(=[N+](C)C)C=C2)c2ccccc2)cc1
active: [1] 0.132 µM | [2] 0.481 µM | [3] 2.78 µM | [4] 0.0153 µM | [5] 0.0747 µM

CCCCCCc1ccc(N)cc1
inactive: [10]

CCCCCC(C)OC(=O)COc1ccc(Cl)c2cccnc12 (centres undefined)
inactive: [11]
active: [12] 0.751 µM

COC1=CC(=O)C[C@@H](C)[C@]12Oc1c(Cl)c(OC)cc(OC)c1C2=O
inactive: [1] | [2] | [3] | [4] | [5]

O=S(=O)(O)C(F)(F)C(F)(F)C(F)(F)C(F)(F)C(F)(F)C(F)(F)C(F)(F)C(F)(F)C(F)(F)C(F)(F)F
inactive: [1] | [2] | [3] | [4] | [5]
active: [5] 13.2 µM

Cc1[nH]nc2c1N=C(c1ccccc1Cl)c1cc([N+](=O)[O-])ccc1N2
inactive: [2] | [13]
active: [1] 8.28 µM | [3] 0.893 µM | [4] 1.94 µM | [5] 2.15 µM | CDK2 (gene 1017) 0.0067 µM

CCCCCCCCCCCCCCCCCC[N+](C)(C)Cc1ccccc1
active: [1] 3.19 µM | [2] 0.919 µM | [3] 10 µM | [4] 0.312 µM | [5] 2.67 µM | [14] 0.425 µM | [6] 1.8 µM

OCC(F)(F)C(F)(F)C(F)(F)C(F)(F)C(F)(F)C(F)(F)C(F)(F)C(F)(F)C(F)(F)C(F)(F)C(F)(F)F
active: [2] 115 nM and 64.1 nM | [4] 476 nM and 63.9 nM
inactive: [1] | [3] | [5]

COc1cc(OC)nc(NC(=O)NS(=O)(=O)Nc2ccccc2C(=O)N(C)C)n1
inactive: [1] | [2] | [3] | [4] | [5]

CC(C)CCOCCC(C)C
active: [6] 5 µM

CCCCC(CC)C(=O)OCCOCCOCCOCCOC(=O)C(CC)CCCC (centres undefined)
inactive: [1] | [2] | [3] | [4] | [5] | [8]

O=C(CCCN1CCC(O)(c2ccc(Cl)cc2)CC1)c1ccc(F)cc1
inactive: [1] | [2] | [3] | [15]
active: [4] 27 µM | [5] 19 µM

CC(C)(C)c1ccc(O)c(O)c1
active: [1] 34.8 µM | [2] 3.06 µM | [3] 20 µM | [4] 2.68 µM | [5] 29.1 µM

CN(Cc1cnc2nc(N)nc(N)c2n1)c1ccc(C(=O)N[C@@H](CCC(=O)O)C(=O)O)cc1
active: [4] 3.39 µM and 2.18 µM and 1.17 µM
inactive: [1] | [2] | [3] | [5] | [16] | [9]

C=CC(=C)CC/C=C(\C)CCC=C(C)C
inactive: [1] | [2] | [3] | [4] | [5]

CCC(C)c1ccccc1O (centres undefined)
inactive: [1] | [2] | [3] | [4] | [5] | [15]

c1cc[nH]c1
active: [6] 0.992 µM
inactive: [14]

NC(=NCCCCCCN=C(N)/N=C(\N)Nc1ccc(Cl)cc1)/N=C(\N)Nc1ccc(Cl)cc1
active: [1] 7.58 µM | [2] 7.06 µM | [3] 0.896 µM | [4] 2.72 µM | [5] 4.89 µM | [17] 2.84 µM

NS(=O)(=O)O
inactive: [9]

C=CC(C)(CCC=C(C)C)OC(C)=O (centres undefined)
inactive: [1] | [2] | [3] | [4] | [5]

CS(=O)(=O)c1ccc([C@@H](CC2CCCC2)C(=O)Nc2cnccn2)cc1Cl
active: [4] 15.2 µM
inactive: [1] | [3] | [5]

Cc1ccc(N=Nc2c(O)ccc3ccccc23)c(C)c1
inactive: [1] | [3] | [5]
active: [2] 4.15 µM | [4] 4.79 µM | [6] 0.565 µM

CCCCCCCCCCCCOS(=O)(=O)O
inactive: [1] | [2] | [3] | [4] | [5] | [7] | [15] | CDK2 (gene 1017)
active: [13] 25 µM | [9] 2.91 µM | [18] 32.9 µM

CCOC(C)=O
inactive: [9]

O=C(CC(=O)C(F)(F)C(F)(F)C(F)(F)F)c1cccs1
active: [1] 48.3 µM and 53.4 µM | [2] 44.8 µM and 43.6 µM | [3] 3.52 µM and 10.7 µM | [4] 13.5 µM and 13.3 µM | [5] 29.9 µM and 48.5 µM
